In PubChem BioAssay (NCATS):
Where “and” joins values, the source holds several entries; their conditions need not be identical. Identical values can stand only once. Records with an inconclusive call do not appear. More than one record can exist for a structure, and the calls need not agree. Calls of active or inactive are those of the source. Unless noted, calls come from the whole dose curve; as a rule, active = well fitted curve in the direction sought with a large enough effect; inconclusive = small, poorly fitted or top-dose-only effect, or another doubt; inactive = no such curve, though single readings can be large; an effect the other way counts as inactive or inconclusive.

Columns and labels:
PA-1 = experiment: Primary qHTS to identify gynecologic anti-cancer compounds using libraries of approved drugs and bioactive compounds (AID 1345084); details: Gynecologic cancer cell panel viability, ATPlite luminescence, 48 h; series mostly up to 57.5 µM; note: nearly all actives have a fitted effect of over 55% in size; note: potency is the fitted concentration of half-maximal effect
Method in brief: (§1)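 Cells, 1,000 per well, were allowed to settle for 16 h at 37 C before compound addition. Five concentrations were tested for 48 h, and viability was read by ATPlite luminescence after 15 min at room temperature.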

SKOV3 = experiment: as above; details: Gynecologic cancer cell panel viability, ATPlite luminescence, 48 h; series mostly up to 57.5 µM
Method in brief: as §1

Tov-21-G = experiment: as above; details: Gynecologic cancer cell panel viability, ATPlite luminescence, 48 h; series mostly up to 57.5 µM
Method in brief: as §1

Tov112D = experiment: as above; details: Gynecologic cancer cell panel viability, ATPlite luminescence, 48 h; series mostly up to 57.5 µM
Method in brief: as §1

[1] = Drug repurposing screens with cells derived from glioblastoma tumor samples (AID 1345199); details: GBM patient neurospheres viability, ATP luminescence, 48 h; note: nearly all actives have a fitted effect of over 40% in size; note: potency is the fitted concentration of half-maximal effect; for activity, negative = cell killing: % is set by controls: 0 for no effect and ±100 for the full control effect
Method in brief: (§2)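 Four patient lines of CD133+ GBM neurospheres were screened at several concentrations; hits were retested in those lines plus three slower-growing GBM lines, using 48-hour treatment and ATP-based viability.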

astro = experiment: as above; details: viability, ATP luminescence, 48 h; series mostly up to 45.9 µM
Method in brief: as §2

[2] = biological target: Nuclear receptor subfamily 1 group I member 2 (Rattus norvegicus) (UniProt Q9R1A7); experiment: qHTS assay for small molecule activators of the rat pregnane X receptor (rPXR) signaling pathway (AID 651751; call rule not given here; note: 0% is about no effect); details: rPXR reporter cells, luciferase (One-Glo), 24 h
[3] = qHTS assay to identify inhibitors of the type 1 interferon - major histocompatibility complex class I in skeletal muscle: Counter screen cell viability and HiBit confirmation (AID 1347412); details: iHSKM muscle cells + IFN-b, HiBiT or CellTiter-Glo, 24 h; Potency: HiBiT unless noted; Viability, at 45.9 µM (top of the series); note: % is set by controls: 0 for no effect and ±100 for the full control effect; nearly all actives have a fitted effect of over 60% in size
Method in brief: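 After 24 h with human IFN-beta (4 ng/ml) and compound titrations (top 46 uM final, 1:3, 12 points), HLA-B HiBit myoblasts were lysed for either Nano-Glo HiBiT luminescence or CellTiter Glo viability on paired plates.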

[4] = at 20 µM (top of the series), tumour line C
[5] = at 21.2 µM (top of the series), tumour line B
[6] = at 21.2 µM (top of the series), tumour line D
[7] = at 45.9 µM (top of the series), tumour line B
[8] = at 45.9 µM (top of the series), tumour line D
[9] = at 46.1 µM (top of the series), tumour line C

Nuclear receptor subfamily 1 group I member 2 (Rattus norvegicus), sequence (Q9R1A7 whole entry, looked up): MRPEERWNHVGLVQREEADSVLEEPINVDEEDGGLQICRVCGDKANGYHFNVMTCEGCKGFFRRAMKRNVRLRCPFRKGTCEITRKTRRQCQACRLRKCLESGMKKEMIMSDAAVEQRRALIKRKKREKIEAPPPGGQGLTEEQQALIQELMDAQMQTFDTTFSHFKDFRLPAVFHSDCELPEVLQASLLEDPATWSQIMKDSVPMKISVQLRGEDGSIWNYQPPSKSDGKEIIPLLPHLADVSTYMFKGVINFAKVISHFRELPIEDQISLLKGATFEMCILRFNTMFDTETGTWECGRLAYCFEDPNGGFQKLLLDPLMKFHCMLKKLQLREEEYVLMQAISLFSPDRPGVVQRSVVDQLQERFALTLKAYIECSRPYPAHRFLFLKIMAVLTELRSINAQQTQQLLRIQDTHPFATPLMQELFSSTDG

CC1=C(C(=O)O)N2C(=O)[C@@H](NC(=O)[C@H](N)c3ccc(O)cc3)[C@H]2SC1
inactive: Potency (PA-1) | Potency (SKOV3) | Potency (Tov-21-G) | Potency (Tov112D) | activity, negative = cell killing [1, 4] -0.623% | activity, negative = cell killing [1, 5] -10.2% | activity, negative = cell killing [1, 6] -21.8% | Potency (astro)

Cc1ncc(CSSCc2cnc(C)c(O)c2CO)c(CO)c1O
inactive: Potency (PA-1) | Potency (SKOV3) | Potency (Tov-21-G) | Potency (Tov112D) | activity, negative = cell killing [1, 7] -0.0133% | activity, negative = cell killing [1, 8] -10.6% | activity, negative = cell killing [1, 9] 3.55% | Potency (astro)

CCN(CC)CCOC(=O)C(c1ccccc1)C1CCCCC1 (stereo unspecified)
inactive: Potency (PA-1) | Potency (SKOV3) | Potency (Tov-21-G) | Potency (Tov112D) | activity, negative = cell killing [1, 7] -15% | Potency (astro)
active: Potency ([1]; tumour line A) 20 µM

C=C1C[C@H]2[C@@H]3C=C(C)C4=CC(=O)CC[C@]4(C)[C@H]3CC[C@]2(C)[C@@]1(OC(C)=O)C(C)=O
inactive: Potency (PA-1) | Potency (SKOV3) | Potency (Tov-21-G) | Potency (Tov112D) | activity, negative = cell killing [1, 7] -28.2% | activity, negative = cell killing [1, 8] -24.4% | activity, negative = cell killing [1, 9] -11.9% | Potency (astro)

CCN(CC)CCNC(=O)COc1ccc(Cl)cc1
inactive: Potency (PA-1) | Potency (SKOV3) | Potency (Tov-21-G) | Potency (Tov112D) | activity, negative = cell killing [1, 7] 1.81% | activity, negative = cell killing [1, 8] -18.1% | Potency (astro)

CCOC(=O)OC(C)OC1=C(C(=O)Nc2ccccn2)N(C)S(=O)(=O)c2ccccc21 (stereo unspecified)
inactive: Potency (PA-1) | Potency (SKOV3) | Potency (Tov-21-G) | Potency (Tov112D) | activity, negative = cell killing [1, 7] -23.8% | activity, negative = cell killing [1, 8] -1.93% | activity, negative = cell killing [1, 9] 20.6% | Potency (astro)

CN1CCN(C(c2ccccc2)c2ccccc2)CC1
inactive: Potency (PA-1) | Potency (SKOV3) | Potency (Tov-21-G) | Potency (Tov112D) | activity, negative = cell killing [1, 4] -1.97% | activity, negative = cell killing [1, 5] -1.95% | activity, negative = cell killing [1, 6] -26.8% | Potency (astro)

CC/C(=C(/CC)c1ccc(O)cc1)c1ccc(O)cc1
active: Potency ([1]; tumour line A) 14.1 µM
inactive: Potency (PA-1) | Potency (SKOV3) | Potency (Tov-21-G) | Potency (Tov112D) | activity, negative = cell killing [1, 7] -24.8% | activity, negative = cell killing [1, 9] -3.33% | max response [2] 1.62% and -5.34%

CCN(CC)C(=O)N1CCN(C)CC1
inactive: Potency (PA-1) | Potency (SKOV3) | Potency (Tov-21-G) | Potency (Tov112D) | activity, negative = cell killing [1, 5] -9.76% | activity, negative = cell killing [1, 6] -28.5% | activity, negative = cell killing ([1]; at 21.3 µM (top of the series), tumour line A) -8.09% | Potency (astro)

CCCCCC=CCC=CCCCCCCCC(=O)OCC
inactive: Potency (PA-1) | Potency (SKOV3) | Potency (Tov-21-G) | Potency (Tov112D) | activity, negative = cell killing [1, 7] -5.69% | activity, negative = cell killing [1, 8] -29.1% | activity, negative = cell killing [1, 9] -8.48% | Potency (astro)

CC(C)(CO)[C@@H](O)C(=O)NCCCO
inactive: Potency (PA-1) | Potency (SKOV3) | Potency (Tov-21-G) | Potency (Tov112D) | activity, negative = cell killing [1, 7] -12% | activity, negative = cell killing [1, 8] -24.7% | activity, negative = cell killing [1, 9] -3.06% | Potency (astro)

CN(C)CCCOc1nn(Cc2ccccc2)c2ccccc12
22.4 µM (active) and inactive: Potency (SKOV3)
31.6 µM (active) and inactive: Potency (PA-1) | Potency (Tov-21-G)
inactive: Potency (Tov112D) | activity, negative = cell killing [1, 4] -16.8% | Potency (astro)
active: Potency ([1]; tumour line A) 1.58 µM | Potency ([1]; tumour line D) 7.08 µM

CN1C(CCl)Nc2cc(Cl)c(S(N)(=O)=O)cc2S1(=O)=O (stereo unspecified)
inactive: Potency (PA-1) | Potency (SKOV3) | Potency (Tov-21-G) | Potency (Tov112D) | activity, negative = cell killing [1, 7] -5.52% | activity, negative = cell killing [1, 8] -2.64% | activity, negative = cell killing [1, 9] -28.6% | Potency (astro)

CC(C)N=C(N)/N=C(\N)Nc1ccc(Cl)cc1
active: Potency (SKOV3) 28.2 µM
inactive: Potency (PA-1) | Potency (Tov-21-G) | Potency (Tov112D) | activity, negative = cell killing [1, 4] -3.45% | activity, negative = cell killing [1, 5] -11.2% | activity, negative = cell killing [1, 6] -20.6% | Potency (astro)

CCN(CCCCOC(=O)c1ccc(OC)c(OC)c1)C(C)Cc1ccc(OC)cc1 (stereo unspecified)
inactive: Potency (PA-1) | Potency (SKOV3) | Potency (Tov-21-G) | Potency (Tov112D) | activity, negative = cell killing [1, 4] -2.24% | activity, negative = cell killing [1, 5] -9.34% | Potency (astro)
active: Potency ([1]; tumour line A) 5.62 µM

CCCCc1nc(Cl)c(CO)n1Cc1ccc(-c2ccccc2-c2nn[nH]n2)cc1
inactive: Potency (PA-1) | Potency (SKOV3) | Potency (Tov-21-G) | Potency (Tov112D) | activity, negative = cell killing [1, 7] -2.59% | activity, negative = cell killing [1, 8] -10.9% | activity, negative = cell killing [1, 9] -14.8% | Potency (astro)

CC(=O)OCC(=O)[C@@]1(OC(C)=O)[C@@H](C)C[C@H]2[C@@H]3C[C@H](F)C4=CC(=O)C=C[C@]4(C)[C@@]3(F)[C@@H](O)C[C@@]21C
inactive: Potency (PA-1) | Potency (SKOV3) | Potency (Tov-21-G) | Potency (Tov112D) | activity, negative = cell killing [1, 7] -11.4% | activity, negative = cell killing [1, 8] 4.06% | activity, negative = cell killing [1, 9] -10.3% | Potency [3]

O=S1(=O)c2cccc3cccc(c23)N1CCCN1CCN(c2ccc(F)cc2)CC1
inactive: Potency (PA-1) | Potency (SKOV3) | Potency (Tov-21-G) | Potency (Tov112D) | activity, negative = cell killing [1, 7] -28.9% | Potency (astro)
active: Potency ([1]; tumour line A) 12.6 µM
